# Over roughly 25,000 sequences, “ln(normalized median fluorescence intensity)” has its median near 6.7; the highest 2% begin near 10. What follows is part of a selection rich in the highest values, with near analogues and random picks from the rest.
# Tested on: PfHDP1 homeodomain (GST-tagged)
# Experiment: gcPBM binding intensity (ln(normalized median fluorescence intensity)); higher = stronger DNA binding
# How it was run: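 Binding of GST-tagged P. falciparum DNA-binding domains, expressed in E. coli and used at about 25 μg on average, was carried out for 1 h in 1× PBS containing 1% milk, 0.2 mg/ml BSA, 0.5% salmon testes DNA and 0.03% Triton X-100. The target was an Agilent 4 × 180k array of primer-extended double-stranded 36-bp intergenic genomic probes plus negative controls, read with Alexa488 anti-GST antibody at 488 nm. Binding intensity is the highest Masliner-normalised natural-log median intensity across replicate spots of either probe orientation.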
row,Sequence,gcPBM binding intensity (ln)
1,ATTATGTATATAAATTAACACACATATGTGGTTAAT [CACACA_site9028],6.37
2,TTTATTTTATCATTTGCACACGCACGCCCACATAAA [CACACA_site353],10.6
3,GTATAATTATGTGCACGTACATATTTTATTATATAT [XGTACX_site8586],10.9
4,GTTAAAATTGGGGACGCATGTTCCTTTCCTTTTTTT [TGCATGCA_site1002],5.83
5,ATTATATATAAACACACACACATGCATGCACATATA [CACACA_site4237],10.5
6,TTGTTTTTCTTTGAATGTACTTAATGATTTCCAATT [XGTACX_site2499],6.44
7,CATATTTGTATATGCACACATAAATTTTTCCATTTC [CACACA_site3467],10.2
8,AATTTTTTATATGTCACACATTTGTTATTATTATTA [CACACA_site4197],6.51
9,AAATTAATATTATGTGCATGCACAAAGAGGAACGAC [TGCATGCA_site754],11.8
10,TATGAAAAAATATATACACACATAATAAAGGTATAT [CACACA_site3737],6.42
11,AAATATTACATTTGTTAAATAATATGTTATACATAA [XGTACX_negctrl_site484],5.89
12,TAATATAATATATGCACACAAATATGTATATATGTG [CACACA_site2134],9.77
13,TTTTTTATTTTATTTTTTTCTGCTTATCCACATTAG [XGTACX_negctrl_site108],6.48
14,TTCAAAATAAAAAATTCACACACATATATATATATA [CACACA_site8653],9.22
15,AAAAATATTAAAAGGCGTACAATACCTGTATGCAAC [XGTACX_site6069],6.12
16,AATTAAAAAGTTTTTAATGTTTTTAATTTTTTCCAC [XGTACX_negctrl_site423],5.99
17,ATTGTATCTGTATATGCACACAATATCTGTACTTCT [CACACA_site5445],10.1
18,TAATTATGCCAACACACACACACACCCAACTAAAAA [CACACA_site8823],6.96
19,TATACACATATATAAAGTACATATATGTGTAAAAAA [XGTACX_site8582],6.8
20,AACTATATCATTTATTTTATTTTTTAAATACATTTA [CACACA_negctrl_site183],6.19
21,GCATATGTTTATTGCACACACCAAAAAGAAAACATA [CACACA_site4384],10.5
22,ATTTTAAATATTTGTGGTACCCCTTTTTTGTAACAA [XGTACX_site5590],6.71
23,TAATATGAATATATATGTACATACAATTTGTTATAT [XGTACX_site5815],6.55
24,CGTATTATTTTATAAACACACAAGGGGGCATGTATA [CACACA_site6489],7.82

row,Sequence,gcPBM binding intensity (ln)
1,TATATATATATTTTTTGTACATATTATATAATATAC [XGTACX_site5187],8.42
2,GTAAAATTTCGGATTTGTACACATGGCTATGAAAAA [XGTACX_site939],6.57
3,ATATATATATATATTGTGCACAAAAAAAAATAAGCA,10.7
4,TATATATATGAGTATACACACCTGATAAAGGTATAT [CACACA_site5462],6.87
5,AACTGAGAAACCGAAGTGCAATATGTATATATACAT,9.08
6,AAATAGTTGTTATGGGTGCAAACCACATATATATAA [GTGCAC_site9428],8.79
7,TAATATAATATATGCACACAAATATGTATTTATGTG [CACACA_site5210],10.1
8,AAGAAAGGTTAAACATGTACATAAATATTTTACATA [XGTACX_site5024],6.28
9,TTTTTAATATATTAGGTGCACAATAATACACTTTAT,10.3
10,TAATTATTACACGGTATTATATATAATATGTTAAAA [GTGCAC_negctrl_site134],6.6
11,CCCTCCCCATGTTTAGTGCAAAAATATTTGAAATTG [GTGCAC_site9873],10
12,TATGTATTTTTATGCACACATGCGTGGCTTATATAA [CACACA_site387],10.5
13,TTCTGCAGCAATGTTTTTTTTAAATATTTATATGGT [CACACA_negctrl_site1815],6.51
14,TAATATATGTATTGCACACCTATAACCATTATTTCT [CACACA_site1498],10.5
15,TTTATGTGTATGTTTACACACATAAAAAAATATATG [CACACA_site3039],6.54
16,CCCACATAAAAAAATAAACACACATATGTATATATA [CACACA_site9040],7.07
17,AGTAGGCATATTGGTTGTACAAAAAAATTATGCACC [XGTACX_site8925],10.6
18,TTTTTTTTTTTTAATGCACACAATATATAATATGTA [CACACA_site3694],10.2
19,ATATATATTAATTTTGTGCACAAATGGAAATGTTTG [GTGCAC_site9971],10.9
20,TATATATCTTTATGCACACACAAAGAAAATTTTCCT [CACACA_site7366],10.5
21,ATTAAGTACTAAAAAGTGCAGTTCGGTACTGTGCTT [GTGCAC_site9755],6.42
22,CTTAAAAACAAAAATGCACACATAATAAGCATATGT [CACACA_site9149],9.58
23,ATTTTATTTTTGTGCACACTGATAAATTGAAAAGAG [CACACA_site2948],11.1
